Results filed as inconclusive are left out. The source made the active and inactive calls. Calls follow the shape of the dose curve; as a rule, active = well fitted curve in the direction sought with a large enough effect; inconclusive = small, poorly fitted or top-dose-only effect, or another doubt; inactive = no such curve, though single readings can be large; an effect the other way counts as inactive or inconclusive.
Assays:
[1] = qHTS assay to identify small molecule inhibitors of chordoma cells - UCH-2 (AID 1259356); also: series mostly up to about 46 µM; % is scaled to controls: 0 for no effect and ±100 for the full control effect
[2] = NS1 protein of Zika virus - qHTS assay to identify small molecule inhibitors in human HEK 293 cells (AID 1347053);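 also: series mostly up to about 46 µM; plate controls were infected untreated cells for no effect and uninfected cells for full effect; nearly all actives have a fitted effect of over 55% in size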
How it was run: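 Following 20 h seeding, HEK 293 cells took compound, then 1 h later ZIKV MR766 (MOI = 0.5). Incubation ran 24 h at 37 C before TR-FRET detection of NS1; a drop in signal indicates inhibition.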

[3] = qHTS of pediatric cancer cell lines to identify multiple opportunities for drug repurposing: Primary screen for TC32 cells (AID 1347089); also: % is scaled to controls: 0 for no effect and ±100 for the full control effect; nearly all actives have a fitted effect of over 60% in size
How it was run: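 Luminescent ATP read-out (CellTiter-Glo) of metabolically active TC32 cells after 48 h exposure. Concentration-response curves came from 11-point (MIPE, 0.78 nM–46 µM) or 8-point (NPC, 0.59 nM–46 µM) primary titrations; follow-up used 11 points.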

[4] = qHTS of pediatric cancer cell lines to identify multiple opportunities for drug repurposing: Primary screen for DAOY cells (AID 1347090);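 also: series mostly up to about 46 µM; plate controls were DMSO for no effect and bortezomib for full effect; nearly all actives have a fitted effect of over 55% in size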
How it was run: (§1)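 Viability measured as metabolically active cells via CellTiter-Glo luminescence following 48 hours of compound exposure, 11-point dilutions in confirmatory testing. 500-1,000 cells/well plated 5 hours before dosing; controls were DMSO and 2.3 µM bortezomib.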

[5] = qHTS of pediatric cancer cell lines to identify multiple opportunities for drug repurposing: Primary screen for SJ-GBM2 cells (AID 1347091);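 also: plate controls were DMSO neutral control for no effect and bortezomib for full effect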
How it was run: as §1

[6] = qHTS of pediatric cancer cell lines to identify multiple opportunities for drug repurposing: Primary screen for A673 cells (AID 1347092); also: % is scaled to controls: 0 for no effect and ±100 for the full control effect; nearly all actives have a fitted effect of over 45% in size
How it was run: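 Cell viability of A673 measured by CellTiter-Glo ATP luminescence after 48 hours compound exposure. Dilution series spanned 0.78 nM to 46 µM (MIPE, 11-point) or 0.59 nM to 46 µM (NPC, 8-point); bortezomib 2.3 uM positive control.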

[7] = qHTS of pediatric cancer cell lines to identify multiple opportunities for drug repurposing: Primary screen for SK-N-MC cells (AID 1347093);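 also: series mostly up to about 46 µM; plate controls were DMSO neutral control for no effect and bortezomib for full effect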
How it was run: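 Metabolically active cells were quantified by ATP-dependent luminescence (CellTiter-Glo, 15 min at room temperature) following 48 h treatment. Cells had been plated at 500-1,000 per well and settled for 5 h beforehand.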

[8] = qHTS of pediatric cancer cell lines to identify multiple opportunities for drug repurposing: Primary screen for BT-37 cells (AID 1347094);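 also: series mostly up to about 57 µM; plate controls were DMSO for no effect and bortezomib for full effect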
How it was run: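 CRCs from 8- or 11-point titrations (lowest final 0.59 nM NPC, 0.78 nM MIPE). Cell viability: CellTiter-Glo after 48 h incubation, 15 min room-temperature development, luminescence imaging.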

CC(=O)OCC(=O)[C@@]1(O)CC[C@H]2[C@@H]3CCC4=CC(=O)C=C[C@]4(C)[C@@]3(F)[C@@H](O)C[C@@]21C
inactive: outcome [1] | outcome [2] | outcome [3] | outcome [4] | outcome [5] | outcome [6] | Potency [7] | outcome [8]

CCN1CC(CCN2CCOCC2)C(c2ccccc2)(c2ccccc2)C1=O (centres undefined)
inactive: outcome [1] | outcome [2] | outcome [3] | outcome [4] | outcome [5] | outcome [6] | outcome [8]

O=C(NCCCN1CCOCC1)c1ccc(Cl)cc1
inactive: outcome [1] | outcome [2] | outcome [3] | outcome [4] | outcome [5] | outcome [6] | outcome [8]

CC(C)c1cc2c(cc1S(=O)(=O)O)[C@@]1(C)CCC[C@@](C)(C(=O)O)[C@@H]1CC2
inactive: outcome [1] | outcome [2] | outcome [3] | outcome [4] | outcome [5] | outcome [6] | Potency [7] | outcome [8]

Cc1onc(-c2ccccc2)c1-c1ccc(S(N)(=O)=O)cc1
inactive: outcome [1] | outcome [2] | outcome [3] | outcome [5] | outcome [6] | Potency [7] | outcome [8]

C[C@@H]1O[C@@H](OC[C@H]2O[C@@H](Oc3c(-c4ccc(O)c(O)c4)oc4cc(O)cc(O)c4c3=O)[C@H](O)[C@@H](O)[C@@H]2O)[C@H](O)[C@H](O)[C@H]1O
inactive: outcome [1] | outcome [2] | outcome [3] | outcome [4] | outcome [6] | Potency [7] | outcome [8]

Cn1c([N+](=O)[O-])cnc1COC(N)=O
inactive: outcome [1] | outcome [2] | outcome [3] | outcome [4] | outcome [6] | Potency [7] | outcome [8]

CC(=O)NCc1c(I)c(NC(C)=O)c(I)c(C(=O)O)c1I
inactive: outcome [1] | outcome [2] | outcome [3] | outcome [4] | outcome [5] | outcome [6] | outcome [8]

CC(=O)OCC(COC(C)=O)OC(C)=O
inactive: outcome [1] | outcome [2] | outcome [3] | outcome [5] | Potency [7] | outcome [8]

CCOC(=O)c1cccnc1
inactive: outcome [1] | outcome [2] | outcome [3] | outcome [4] | outcome [5] | outcome [6] | Potency [7] | outcome [8]

Nc1ccc(S(=O)(=O)c2ccc(N)cc2)cc1
inactive: outcome [1] | outcome [2] | outcome [3] | outcome [5] | outcome [6] | Potency [7] | outcome [8]

CC1CCc2cc(F)cc3c(=O)c(C(=O)O)cn1c23 (centres undefined)
inactive: outcome [1] | outcome [2] | outcome [3] | outcome [5] | outcome [6] | Potency [7] | outcome [8]

CC[C@]12CCCN3CCc4c(n(c5ccccc45)[C@@](O)(C(=O)OC)C1)[C@@H]32
inactive: outcome [1] | outcome [2] | outcome [3] | outcome [4] | outcome [5] | Potency [7] | outcome [8]

O=c1[nH]c(=O)n([C@H]2C[C@H](O)[C@@H](CO)O2)cc1I
inactive: outcome [1] | outcome [2] | outcome [3] | outcome [4] | outcome [5] | Potency [7] | outcome [8]

CCCCCCCCCCCCCCCCC(C(=O)O)C(O)(CC(=O)O)C(=O)O (centres undefined)
inactive: outcome [1] | outcome [2] | outcome [3] | outcome [4] | outcome [6] | Potency [7] | outcome [8]

O=c1[nH]c(=O)c2ccccc2o1
inactive: outcome [1] | outcome [2] | outcome [3] | outcome [5] | outcome [6] | Potency [7] | outcome [8]

C=CCN1C[C@H](C(=O)N(CCCN(C)C)C(=O)NCC)C[C@@H]2c3cccc4[nH]cc(c34)C[C@H]21
inactive: outcome [1] | outcome [2] | outcome [3] | outcome [4] | outcome [5] | outcome [6] | Potency [7] | outcome [8]

CN1C[C@@H]2C[C@H]1CN2c1cc2c(cc1F)c(=O)c(C(=O)O)cn2C1CC1
inactive: outcome [1] | outcome [2] | outcome [3] | outcome [4] | outcome [6] | Potency [7] | outcome [8]

Cc1cc(NC(=O)C2=C(O)c3ccccc3S(=O)(=O)N2C)no1
inactive: outcome [1] | outcome [2] | outcome [3] | outcome [4] | outcome [5] | outcome [6] | outcome [8]

COc1nccnc1NS(=O)(=O)c1ccc(N)cc1
inactive: outcome [1] | outcome [2] | outcome [3] | outcome [4] | outcome [6] | Potency [7] | outcome [8]

NC(=O)CC[C@@H](N)C(=O)O
inactive: outcome [1] | outcome [2] | outcome [3] | outcome [4] | outcome [5] | outcome [6] | Potency [7] | outcome [8]

CNc1c2c(nn1C)CCCC2
inactive: outcome [1] | outcome [2] | outcome [3] | outcome [4] | outcome [5] | outcome [8]

Cc1ccc(S(=O)(=O)NC(=O)NC2CCCCC2)cc1
inactive: outcome [1] | outcome [2] | outcome [3] | outcome [5] | outcome [6] | outcome [8]

CNCc1ccccc1
inactive: outcome [1] | outcome [2] | outcome [3] | outcome [4] | outcome [5] | outcome [6] | outcome [8]

FC(F)(F)C(Cl)Br (centres undefined)
inactive: outcome [1] | outcome [2] | outcome [3] | outcome [4] | outcome [8]

N[C@@H](Cc1ccc(O)cc1)C(=O)O
inactive: outcome [1] | activity change, negative = inhibition [2] 1.13% [at 9.2 µM] | activity change, negative = cytotoxic [3] 18.1% [at 9.17 µM] | activity change, negative = cytotoxic [4] 6.24% [at 9.22 µM] | activity change, negative = cytotoxic [5] 12% [at 9.22 µM] | activity change, negative = cytotoxic [6] 2.23% [at 9.22 µM] | activity change, negative = cytotoxic [7] 11% [at 9.22 µM] | activity change, negative = cytotoxic [8] 20.6% [at 11.5 µM]

O=C(O)C(S)C(S)C(=O)O (centres undefined)
inactive: outcome [1] | outcome [2] | outcome [3] | outcome [4] | outcome [5] | outcome [6] | outcome [8]

NS(=O)(=O)c1cc(-c2nn[nH]n2)c(NCc2cccs2)cc1Cl
inactive: outcome [1] | outcome [2] | outcome [3] | outcome [4] | outcome [5] | outcome [6] | Potency [7] | outcome [8]

COc1ccc(O)cc1
inactive: outcome [1] | outcome [2] | outcome [4] | outcome [6] | Potency [7] | outcome [8]

Source: PubChem BioAssay (NCATS)
